# The source made the active and inactive calls. No rule for the calls is given here.
# Target: Pantothenate synthetase (Mycobacterium tuberculosis (strain ATCC 25618 / H37Rv)) (UniProt P9WIL5)
# Assay: Coupled enzyme confirmation of inhibitors against recombinant Mtb PanC (AID 375);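 also: 0% = full reaction with vehicle and 100% = no enzyme background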
# Details: coupled enzyme assay; at 10 µM, hits give high values
# Sequence of Pantothenate synthetase (Mycobacterium tuberculosis (strain ATCC 25618 / H37Rv)) (P9WIL5 whole entry, looked up): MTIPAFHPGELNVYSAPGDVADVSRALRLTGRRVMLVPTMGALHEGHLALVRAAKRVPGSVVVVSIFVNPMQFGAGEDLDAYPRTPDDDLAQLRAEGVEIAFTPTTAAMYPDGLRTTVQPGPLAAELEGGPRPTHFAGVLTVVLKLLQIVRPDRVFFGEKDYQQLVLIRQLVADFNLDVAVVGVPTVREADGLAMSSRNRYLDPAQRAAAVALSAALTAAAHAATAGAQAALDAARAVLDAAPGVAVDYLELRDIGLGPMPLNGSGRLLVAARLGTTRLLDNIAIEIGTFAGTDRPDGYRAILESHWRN
row,SMILES,inhibition
1,CCOc1ccc(NC(=O)CN2CCN(CC(=O)c3ccc(OCC)cc3)CC2)cc1,4% (inactive)
2,CCCCOCP(=O)(CCCC)COCCCC,1% (inactive)
3,CCOc1ccccc1C(=O)Nc1nnc(CC)s1,0% (inactive)
4,CCCCOc1ccc(CSc2n[nH]c(C)n2)cc1,0% (inactive)
5,COc1ccc(NC(=O)CCc2nc(-c3ccccc3F)no2)cc1,0% (inactive)
6,O=C1CCc2cc(OCCCCc3nnnn3C3CCCCC3)ccc2N1,3% (inactive)
7,COc1ccc(NC(=O)CCS(=O)(=O)c2ccc(OC)cc2)cc1,0% (inactive)
8,COc1ccc(OC)c(-c2nnc(SCC(=O)NC3CCCCC3)o2)c1,0% (inactive)
9,COc1ccc(NC(=O)Nc2ccc(N3CCCC3=O)cc2)cc1OC,0% (inactive)
10,c1ccc(-n2ncc3c(N4CCCCC4)ncnc32)cc1,0% (inactive)
11,N#CC1=C(N)N(c2ccccc2)C(c2ccccc2)C1(C#N)C#N (stereo not given),0% (inactive)
12,CCOc1ccc(-c2nnc(N(CC)C(=O)C3CCC3)s2)cc1,11% (inactive)
13,O=C(O)c1ccc(COc2ccc(Cl)cc2)o1,0% (inactive)
14,COC(=O)N1CC(c2ccccc2)CC1=O (stereo not given),4% (inactive)
15,C=CCNC(=O)CSc1nc2sc(C)c(C)c2c(=O)[nH]1,0% (inactive)
16,Cc1cccc(OCCNC(=O)c2ncn[nH]2)c1,0% (inactive)
17,COc1ccc(S(=O)(=O)N2CCCC(C(=O)NCc3ccccn3)C2)cc1 (stereo not given),7% (inactive)
18,Cc1cc(C)n(C2=NS(=O)(=O)c3ccccc32)n1,1% (inactive)
19,CSCC[C@@H](Nc1nc(-c2ccccc2)nc2c1oc1ccccc12)C(=O)O,4% (inactive)
20,COc1ccc2cc(C#N)c(NC(C)C)nc2c1,0% (inactive)

row,SMILES,inhibition
1,CCOC(=O)CSc1nnc2n1C(C)(C)Cc1ccccc1-2,3% (inactive)
2,CCOCC(=O)Nc1ccc(S(=O)(=O)N2CCOCC2)cc1,0% (inactive)
3,Cc1cc(Cl)ccc1OCCCC(=O)NO,0% (inactive)
4,CCSc1nc2c(c(=O)[nH]1)C(c1cccnc1)C(C(=O)OC(C)C)=C(C)N2 (stereo not given),0% (inactive)
5,CC(=O)Nc1cccc(NC(=O)CSc2nnnn2C(C)C)c1,5% (inactive)
6,Cc1cc(C)c(OCC(=O)Nc2cccc(O)c2)cc1C,0% (inactive)
7,CCCCNC(=O)NS(=O)(=O)c1ccc(C)cc1,0% (inactive)
8,Cc1cc(NS(=O)(=O)c2ccc(NC(=O)COc3ccc(Cl)cc3)cc2)no1,9% (inactive)
9,C=CCn1c(SCC(=O)O)nnc1-c1cccc(Cl)c1,0% (inactive)
10,CCC1(CC)C(=O)N(C)C(=O)NC1=NCc1ccccc1,0% (inactive)
11,Cc1cc2oc(=O)cc(CN3CCN(Cc4ccc5c(c4)OCO5)CC3)c2cc1C,0% (inactive)
12,Cc1ccnc(NS(=O)(=O)c2ccc(NC(=O)Cc3cccs3)cc2)n1,3% (inactive)
13,O=C(CSc1nnnn1Cc1ccccc1)Nc1ccc2c(c1)OCO2,1% (inactive)
14,CCC(C(=O)Nc1ccccc1C(=O)N1CCCC1)N1C(=O)c2ccccc2C1=O (stereo not given),6% (inactive)
15,COc1cccc(OC)c1OCCNCCO,2% (inactive)
16,CCCn1c(=O)c(C(=O)NCc2ccccn2)c(O)c2ccccc21,0% (inactive)
17,Cn1c(=O)c2c(ncn2CC(=O)OCC(=O)NC2CCCc3ccccc32)n(C)c1=O (stereo not given),3% (inactive)
18,COc1ccc(Cc2noc(-c3ccc(C)cc3)n2)cc1,0% (inactive)
19,Cc1cc(C(F)F)n2nc(C(=O)Nc3ccc(S(=O)(=O)N4CCCCCC4)cc3)nc2n1,1% (inactive)
20,N#Cc1c(N2C(=O)C3C4C=CC(C4)C3C2=O)sc2c1CCC2 (stereo not given),0% (inactive)

# — PubChem BioAssay
